In all, about 1,900 compounds went through this assay and about 430 (23%) were called active.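 Rule for the calls: active = duplicate-averaged calcium rise in uninduced cells above buffer wells' mean plus 5 SD; inactive = the rest.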 These entries were drawn from the full list.
assay: direct calcium signal without carbachol stimulation – cell-based, HEK293 M3R, non-induced, no carbachol, second counter-screen, artefact control for RGS4 inhibitor project, confirmation (AID 493001); conditions: Fluo-4 calcium, at 10 µM; stronger effect = higher value, normalised: buffer wells 0%, carbachol wells 100%

Row | Compound | calcium response (agonist-mode artifact)
1 | C=C(C)C(=O)O[C@H]1C/C(C)=C\C(=O)/C=C(\C)[C@H](O)[C@@H]2OC(=O)C(=C)[C@@H]21 | inactive
2 | Cc1ccc(NC(=O)c2c(NC(=O)CCC(=O)O)sc3c2CCCCC3)cc1 | inactive
3 | Cc1nn(C(C)C(=O)N2CCOCC2)c(=O)c2nn(-c3ccccc3)c(C)c12 (configuration not stated) | inactive
4 | O=C(O)c1ccc2c(c1)C(=O)N(c1ccc(/C=C/C(=O)c3ccccc3)cc1)C2=O | inactive
5 | O=C(N/N=C/c1ccccc1O)/C(=C/c1ccccc1)CCO | inactive
6 | O=S(=O)(Nc1nccs1)c1ccc2c(c1)OCCO2 | inactive
7 | COc1ccccc1C1C(C#N)=C(N)Oc2c1c(-c1ccccc1)nn2-c1ccccc1 (configuration not stated) | 8% (active)
8 | Cn1c(-c2ccco2)nc2cc3ccccc3cc21 | inactive
9 | O=[N+]([O-])c1c(NCCO)cc(Sc2nc3ccccc3s2)c2nonc12 | 114% (active)
10 | COc1ccc(/C(O)=C2/C(=O)C(=O)N(c3nc(C)c(C)s3)C2c2ccco2)cc1 (configuration not stated) | inactive
11 | COC(=O)C1CCN(C(=O)c2cc(=O)[nH]c3ccccc23)CC1 | inactive
12 | CCCCOC(=O)CNc1nnc(SCC(=O)OCC)[nH]c1=O | inactive
13 | COCCCNC(=S)N(CCN(C)C)Cc1cc2cc3c(cc2[nH]c1=O)OCCO3 | inactive
14 | C#CCOc1ccc(/C=C2/C(=O)ON=C2C)cc1OCC | inactive
15 | CCOC(=O)C1=NN(c2ccc(Cl)cc2)/C(=C/C2=NCCc3cc(OC)c(OC)cc32)S1 | 7% (active)
16 | O=C(CCN1CCc2ccccc2C(O)(c2ccccc2)C1)c1ccc2c(c1)OCCO2 (configuration not stated) | 11.5% (active)
17 | CCc1ccc(C2C(C#N)=C(N)N(N3CCOCC3)C3=C2C(=O)CC(C)(C)C3)s1 (configuration not stated) | inactive
18 | Cc1ccc(Sc2cc(N3CCOCC3)nc(-c3ccccc3)n2)cc1 | 17% (active)
19 | O=C(Nc1ccccc1)OCc1cc(-c2ccc(Cl)cc2)on1 | inactive
20 | c1ccc(C[C@H]2CNCCN2CCC23CC4CC(CC(C4)C2)C3)cc1 | inactive
21 | CNc1nc(Nc2ccc(C)c(Cl)c2)nc(N)c1[N+](=O)[O-] | inactive
22 | Cc1nn2c(=O)cc(COC(=O)c3ccc(NC(=O)C(C)(C)C)cc3)nc2s1 | inactive

Row | Compound | calcium response (agonist-mode artifact)
23 | COc1cc(/C=C2/C(=O)NN(c3cccc(Cl)c3)C2=O)cc(Br)c1O | 43.5% (active)
24 | Cc1cc(-c2n[nH]c(=S)n2/N=C/C(Br)=C/c2ccccc2)n[nH]1 | inactive
25 | O=C(Nc1ccc(Cl)cc1)OCc1cc(-c2ccccc2)on1 | inactive
26 | Oc1ccc(-c2[nH]ncc2-c2nc3ccccc3s2)c(O)c1 | inactive
27 | COc1ccc(NCc2nnc(SCc3ccccc3)n2-c2ccc(OC)cc2)cc1 | inactive
28 | COc1ccc(S(=O)(=O)Nc2ccc(O)c(Sc3nc4ccccc4s3)c2)cc1 | inactive
29 | COc1ccc(OC)c(S(=O)(=O)N2CCCC(C(=O)N3CCC(C(N)=O)CC3)C2)c1 (configuration not stated) | inactive
30 | Cc1ccc(-c2c3c(=O)n(C)c(=O)n(C)c3cn2-n2cnnc2)cc1 | inactive
31 | CC(=O)Nc1ccc(S(=O)(=O)Nc2nc(-c3ccc(C(C)(C)C)cc3)cs2)cc1 | inactive
32 | COc1cc(/C=C2/C(=O)ON=C2C)ccc1OCc1ccccc1F | 222% (active)
33 | Cc1ccc(S/C(=N\S(=O)(=O)c2ccc(Cl)cc2)c2ccccc2)cc1 | 25% (active)
34 | C1=C(N2CCOCC2)/C(=C/c2nc3ccccc3[nH]2)CC1 | 185% (active)
35 | O=C(NCCCc1ccccc1)C1CCC(CNc2c(N3CCCCC3)c(=O)c2=O)CC1 (configuration not stated) | inactive
36 | O=C(O)C(c1ccccc1)N1C(=O)/C(=C\c2ccc(-c3cccc(Cl)c3)o2)SC1=S (configuration not stated) | 599% (active)
37 | Cc1ccsc1/C=N/n1c(=S)[nH]nc(C)c1=O | inactive
38 | C=CCSc1nc2c(c(=O)[nH]1)C(C(C)C)C(C#N)=C(N)O2 (configuration not stated) | inactive
39 | CCc1ccc2oc(-c3ccc(N)cc3)nc2c1 | inactive
40 | Nc1cccc(-c2cc(-c3ccccc3)nc(-c3cccc(N)c3)n2)c1 | inactive
41 | Brc1ccc(-c2csc(N/N=C/c3cccnc3)n2)cc1 | inactive
42 | CCc1nnc(NS(=O)(=O)c2ccc(N=Cc3c(C)[nH]n(-c4ccc(C)cc4)c3=O)cc2)s1 | inactive
43 | Cc1nc(-c2ccccc2)sc1C(=O)/C=C/c1ccccc1 | 22.5% (active)
44 | COc1ccc(C(C[N+](=O)[O-])n2nc(C)cc2C)cc1 (configuration not stated) | 16% (active)

Row | Compound | calcium response (agonist-mode artifact)
45 | CCn1c(O)c(N=NC2=NC(=O)CS2)c2cc(C)ccc21 | inactive
46 | CCC(c1nnnn1Cc1ccco1)N(Cc1cc2cc(OC)ccc2[nH]c1=O)C1CCCCC1 (configuration not stated) | inactive
47 | CCOc1ccc(/C=N/NC(=O)CSc2ccccn2)cc1O | inactive
48 | COc1cc(Br)cc(/C=N/c2ncn[nH]2)c1O | inactive
49 | COc1cc2c(cc1O)C(SC)=NC(C)(C)C2 | inactive
50 | Cc1cc(C)nc(S/C=C/C(=O)c2ccccc2)n1 | inactive
51 | CCOC(=O)C1CCN(C(c2cc3cc(C)cc(C)c3[nH]c2=O)c2nnnn2C2CCCCC2)CC1 (configuration not stated) | inactive
52 | CNCC(O)c1ccc(O)c(O)c1 (configuration not stated) | inactive
53 | Cc1ccc(SC(CC(=O)c2ccc(C(C)(C)C)cc2)C(=O)O)cc1 (configuration not stated) | inactive
54 | Cc1nc(Nc2ccc(S(=O)(=O)N3CCCC3)cc2)c2nnn(Cc3ccccc3)c2n1 | inactive
55 | O=[N+]([O-])/C=C/c1ccc2c(ccn2Cc2ccccc2)c1 | 104% (active)
56 | O=C1NC(c2ccc(-c3ccccc3[N+](=O)[O-])o2)C(C(=O)c2ccc(Cl)cc2)C(O)(C(F)(F)F)N1 (configuration not stated) | 7% (active)
57 | Nc1ccccc1SC(C[N+](=O)[O-])c1ccccc1 (configuration not stated) | 26% (active)
58 | O=C(/C=C/Sc1ncn[nH]1)c1ccc(Cl)cc1 | 9% (active)
59 | CCOC(=O)[C@@H]1[C@H]2COc3ccc(Br)cc3[C@H]2N2C(=O)N(c3ccc(Cl)cc3)C(=O)[C@@]12C | inactive
60 | Cc1ccc(/C=C2\CCn3c2nc2cc(C(=O)O)ccc2c3=O)c(C)c1 | inactive
61 | COc1ccc(-c2csc(Nc3ccc(O)cc3)n2)cc1 | inactive
62 | O=C(/C=C/c1ccc(Cl)c([N+](=O)[O-])c1)c1cccnc1 | inactive
63 | CC(C)c1nc(SCC(=O)Nc2cccc(C(=O)O)c2)c2c3c(sc2n1)CCCC3 | inactive
64 | CS(=O)(=O)N(CC(O)Cn1c2ccccc2c2ccccc21)c1cccc2ccccc12 (configuration not stated) | inactive
65 | O=C1c2ccccc2NC(c2ccc(-c3cccc(Cl)c3)o2)N1O (configuration not stated) | inactive
66 | COc1ccc2c(c1OC)C(=O)OC2Nc1nc(-c2ccccc2)cs1 (configuration not stated) | inactive

Row | Compound | calcium response (agonist-mode artifact)
67 | C[C@H](NC(=O)c1nc[nH]c1C(=O)NCC(=O)OC(C)(C)C)c1ccccc1 | inactive
68 | S=c1[nH]nc(-c2cccnc2)n1/N=C/C(Cl)=C\c1ccccc1 | inactive
69 | O=C(O)c1ccc2c(=O)n3c(nc2c1)/C(=C/c1ccc(Cl)c([N+](=O)[O-])c1)CC3 | inactive
70 | Cc1ccc(Nc2nc(N)nc(CSc3nnc(C)s3)n2)cc1 | inactive
71 | C#CCOc1ccc(/C=C2/C(=O)NN(c3ccccc3)C2=O)cc1OC | inactive
72 | Oc1ccc(/C=N/Nc2ccc(C(F)(F)F)cn2)cc1O | inactive
73 | O=C(COC(=O)c1cccc(Br)c1)Nc1cccc2c1C(=O)c1ccccc1C2=O | inactive
74 | COC(=O)Cn1cc(/C=C/[N+](=O)[O-])c2ccccc21 | 11.5% (active)
75 | Cc1ccc(Nc2nc(N)nc(CN3CCN(Cc4ccccc4)CC3)n2)cc1Cl | inactive
76 | O=C1Nc2ccc(Br)cc2/C1=N/N=C/C1=C(N2CCOCC2)C(=C\c2ccccc2)/CC1 | inactive
77 | Cc1ccc(C)c(Cn2nnc3c(=O)[nH]c(C(=O)Nc4ccc(F)cc4)nc32)c1 | inactive
78 | COc1ccc(/C=C/C(=O)c2ccc(OC)cc2O)cc1 | 11.5% (active)
79 | Cc1c(NC(=O)c2coc(=O)c(Br)c2)c(=O)n(-c2ccccc2)n1C | inactive
80 | CC(C)Cc1nc(Nc2ccc(S(=O)(=O)N3CCCC3)cc2)c2nnn(Cc3ccccc3)c2n1 | inactive
81 | C=CCOc1ccc(/C=C2/C(=O)ON=C2C)cc1OCC | 10% (active)
82 | O=C(/C=C/c1ccc(Cl)c([N+](=O)[O-])c1)c1ccc(O)cc1 | inactive
83 | CCOc1ccc(NC(=O)C/C(C)=N/NC(=O)Cc2cccs2)cc1 | inactive
84 | CCCCC1S/C(=N/N=C/c2cccs2)NC1=O (configuration not stated) | inactive
85 | O=C(NCc1ccccc1)c1ccc(S(=O)(=O)Nc2cccc(C(F)(F)F)c2)cc1 | 13% (active)
86 | COc1cc(/C=C2/SC(=S)N(Cc3ccccc3)C2=O)cc(OC)c1O | 37.5% (active)
87 | Cc1noc(NS(=O)(=O)c2ccc(N/C=C/C(=O)c3ccccc3)cc2)c1C | inactive
